Bioassay records as filed in PubChem.
In the library only some 3% were active in any assay of this set; here they are far more common.
S16 viability – Cell viability qHTS assay in S16 Pmp22-F2sN cells | S16 Pmp22-F2sN Schwann cells viability, CellTiter-Glo, 24 h | 43,000 tested, 0.48% active | Potency, µM (doses to about 57.5 µM), most hits filed as cytotoxic; also: nearly all actives have a fitted effect of over 65% in size
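Viability was measured by CellTiter-Glo luminescence (15 min, room temperature). This followed 24 h at 37 °C of compound exposure (23 nL pin transfer) in S16 Pmp22-F2sN Schwann cells, 500-1,000 per well.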
p53null 39C tox – qHTS Screen for Compounds that Selectively Target Cancer Cells with p53 Mutations: Cytotoxicity of p53 Null Cells at the Nonpermissive Temperature | H1299 p53-null (neo) cells, 39C, ATPlite viability, 24 h | Potency, µM (doses to about 46.1 µM), hits mostly cytotoxic | 55,000 tested, 0.97% active; also: nearly all actives have a fitted effect of over 50% in size
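ATP-luminescence viability readout (ATPlite, 20 min RT) after 24 hr compound treatment at 39C of H1299-neo or H1299-p53A138V cells; titration up to 46 uM; normalized to DMSO and 100 uM tamoxifen; Hill-fit AC50.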
PMP22 txn – Cell-based coincidence reporter assay to measure PMP22 gene transcription in S16 Pmp22-F2sN cells - Primary screen; Potency, µM (highest dose often 57.5 µM), hits mostly inhibitors; 43,000 tested, 2% active; AID 1508649, 2021; S16 Pmp22-F2sN Schwann cells (luciferase reporters placed in the Pmp22 gene), FLuc/NLuc coincidence luminescence, 24 h; active = clear falling dose curves in both reporters; inconclusive = both reporters move, but less clearly or upward; inactive = either reporter flat; the % is the NLuc reporter signal
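Luminescent read-out of sequential FLuc and NLuc signals from a reporter embedded in the Pmp22 3' UTR of S16 Schwann cells, taken after 24 h compound exposure at 37C; compounds reducing both signals score as inhibitors of expression.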
pS6 MEF inh – Acumen qHTS Assay for Inhibitors of the mTORC1 Signaling Pathway in MEF (Tsc2-/-, p53-/-) Cells: Sytravon | Potency, µM (top dose mostly 38.3 µM), usual class: inhibitors | 44,000 tested, 0.78% active | AID 493208, 2011 | Tsc2-/- p53-/- MEF, phospho-rpS6 immunofluorescence/PI, 24 h; also: nearly all actives have a fitted effect of over 50% in size
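Compounds act on Tsc2-/-, p53-/- fibroblasts carrying an empty vector for 24 h before fixation and dual staining for phospho-S6 and DNA (propidium iodide). Values are percentages of cells above a rapamycin-defined pS6/PI threshold.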
p53null 32C tox – qHTS Screen for Compounds that Selectively Target Cancer Cells with p53 Mutations: Cytotoxicity of p53 Null Cells at the Permissive Temperature | H1299-neo p53 null cells, ATP luminescence, 24 h, 32C | Potency, µM (series often up to 46.1 µM), usual class: cytotoxic | 55,000 tested, 0.62% active | AID 903, 2007; also: nearly all actives have a fitted effect of over 55% in size
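Cytotoxicity: H1299-neo (no p53), 32C, 24 h treatment. Concentrations up to 46 uM. Readout cellular ATP, luminescence. Normalization to DMSO basal and tamoxifen 100 uM maximal kill.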
OvCa metastasis – Primary qHTS assay for Inhibitors of ovarian cancer metastasis using an organotypic tumor microenvironment (TME) model; SKOV3ip1-GFP adhesion/invasion on 3D omental model, fluorescence; Potency, µM (highest dose often 45.8 µM), hits mostly inhibitors; 46,000 tested, 0.1% active; AID 1963576, 2024; also: nearly all actives have a fitted effect of over 65% in size
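Primary human omental fibroblast/mesothelial 3D culture pre-formed 48 h. SKOV3ip1-GFP cells added with compounds (0.36-46 umol/L), incubated 2 h RT/16 h 37 C, fixed; GFP cells quantified at 488/509 nm.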
NLuc sat counter – Biochemical NLuc saturation counterscreen for small molecule modulators of PMP22 gene expression - Nano-Glo assay; Potency, µM (series often up to 57.5 µM), hits mostly inhibitors; shares compounds with PMP22 txn; 690 tested, 4% active; Secreted NLuc enzyme (filtered S16 cell medium), Nano-Glo luminescence
NLuc Km counter – Biochemical coelenterazine-based NLuc counterscreen for small molecule modulators of PMP22 gene expression - Km assay; Potency, µM (top dose mostly 57.5 µM), hits mostly inhibitors; 690 tested, 5% active; secreted NLuc enzyme, coelenterazine luminescence, Km conditions; AID 1508639, 2021; shares compounds with PMP22 txn
FLuc ctr PMP22 – Biochemical FLuc counterscreen for small molecule modulators of PMP22 gene expression; shares compounds with PMP22 txn; purified P. pyralis FLuc, luminescence, 10 min; Potency, µM (highest dose often 57.5 µM), usual class: inhibitors; 690 tested, under 10 active; AID 1508640, 2021
Target sequence (P08659 whole entry, looked up): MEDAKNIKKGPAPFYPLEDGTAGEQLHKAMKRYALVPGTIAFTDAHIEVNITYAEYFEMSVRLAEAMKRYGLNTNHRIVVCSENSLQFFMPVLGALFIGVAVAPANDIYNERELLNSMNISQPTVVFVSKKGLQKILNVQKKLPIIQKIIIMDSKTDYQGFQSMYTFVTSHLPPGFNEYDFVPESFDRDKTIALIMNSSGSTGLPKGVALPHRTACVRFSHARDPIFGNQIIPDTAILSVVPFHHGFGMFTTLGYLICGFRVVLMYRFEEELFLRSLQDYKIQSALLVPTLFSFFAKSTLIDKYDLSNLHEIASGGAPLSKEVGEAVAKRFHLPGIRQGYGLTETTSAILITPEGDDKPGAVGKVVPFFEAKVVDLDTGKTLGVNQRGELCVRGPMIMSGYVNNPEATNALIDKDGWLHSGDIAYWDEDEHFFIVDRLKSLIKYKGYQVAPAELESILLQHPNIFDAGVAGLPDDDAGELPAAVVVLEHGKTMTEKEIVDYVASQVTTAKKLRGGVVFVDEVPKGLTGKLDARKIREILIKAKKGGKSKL
S16 viab conf – Cell viability qHTS assay in S16 Pmp22-F2sN cells - Confirmatory screen | Potency, µM (titrated, usually from 57.5 µM), actives largely listed as cytotoxic | 690 tested, 7% active | S16 Schwann cells viability, CellTiter-Glo ATP luminescence, 24 h | shares compounds with PMP22 txn | AID 1508641, 2021
PMP22 txn cnf – Cell-based coincidence reporter assay to measure PMP22 gene transcription in S16 Pmp22-F2sN cells - Confirmatory screen | shares compounds with PMP22 txn | S16 Schwann cells Pmp22-F2sN, dual luciferase, 24 h | Potency, µM (titrated, usually from 57.5 µM), most hits filed as inhibitors | 690 tested, 22% active | AID 1508646, 2021; active = clear falling dose curves in both reporters; inconclusive = both reporters move, but less clearly or upward; inactive = either reporter flat; the % is the FLuc reporter signal
PMP22 HiBiT cnf – Cell-based HiBiT reporter assay to measure PMP22 protein expression in S16 Pmp22-HiBiT cells - Confirmatory screen; shares compounds with PMP22 txn; S16 Schwann cells Pmp22-HiBiT, luminescence, 48 h; Potency, µM (doses to about 27.9 µM), actives largely listed as inhibitors; 95 tested, under 10 active; AID 1508647, 2021
Target sequence (P25094 whole entry, looked up): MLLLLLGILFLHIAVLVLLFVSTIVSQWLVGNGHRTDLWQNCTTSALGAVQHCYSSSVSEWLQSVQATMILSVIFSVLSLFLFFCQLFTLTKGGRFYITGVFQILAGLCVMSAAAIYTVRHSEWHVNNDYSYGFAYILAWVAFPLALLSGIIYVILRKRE
Each line names hits and unclear results; the compound was inactive in the other large screens (follow-up assays come after a bar, where shown). Unless noted, calls follow the shape of the dose curve; as a rule, active = well fitted curve in the direction sought with a large enough effect; inconclusive = small, poorly fitted or top-dose-only effect, or another doubt; inactive = no such curve, though single readings can be large; an effect the other way counts as inactive or inconclusive.

COc1ccccc1-c1cc(C(F)(F)F)nc(S(=O)(=O)CCCC(=O)Nc2ccccc2F)n1	S16 viability inconclusive, p53null 39C tox inconclusive, PMP22 txn 8.9µM, pS6 MEF inh 16µM, p53null 32C tox inconclusive, OvCa metastasis inconclusive | NLuc sat counter inconclusive | NLuc Km counter inconclusive | FLuc ctr PMP22 inactive | S16 viab conf inconclusive | PMP22 txn cnf 6.9µM | PMP22 HiBiT cnf inactive
Cc1cccc(-c2nnn3c2nc(NCCc2ccc(S(N)(=O)=O)cc2)c2ccccc23)c1	p53null 32C tox inconclusive
O=C(CSCc1cc(=O)c2ccccc2[nH]1)Nc1cccc(C(F)(F)F)c1	none
CCOc1ccc(C(=O)c2cnc3ccc(Cl)cc3c2S(=O)(=O)c2ccc(C)cc2)cc1	PMP22 txn 14.1µM | NLuc sat counter inactive | NLuc Km counter inactive | FLuc ctr PMP22 inactive | S16 viab conf inactive | PMP22 txn cnf 19.3µM | PMP22 HiBiT cnf inactive
CN1C(=O)c2ccccc2Sc2ccc(NC(=O)COc3ccccc3)cc21	PMP22 txn 12µM | NLuc sat counter inconclusive | NLuc Km counter inconclusive | FLuc ctr PMP22 inactive | S16 viab conf inactive | PMP22 txn cnf inactive
COc1ccc(NC(=O)Cn2c(=O)n(Cc3ccc(C(=O)NCc4ccccc4Cl)cc3)c(=O)c3ccccc32)cc1OC	none
COc1ccc(NC(=O)CCS(=O)(=O)c2nc(-c3cccs3)cc(C(F)(F)F)n2)cc1	S16 viability inconclusive, PMP22 txn 7.6µM, pS6 MEF inh inconclusive, p53null 32C tox inconclusive, OvCa metastasis inconclusive | NLuc sat counter inactive | NLuc Km counter inconclusive | FLuc ctr PMP22 inactive | S16 viab conf inconclusive | PMP22 txn cnf 12µM | PMP22 HiBiT cnf inactive
CCCCCCOc1ccc(/C=C/C(=O)Nc2sc3c(c2C(=O)OC)CCC3)cc1OC	S16 viability inconclusive, PMP22 txn 7µM, OvCa metastasis inconclusive | NLuc sat counter inactive | NLuc Km counter inactive | FLuc ctr PMP22 inactive | S16 viab conf inactive | PMP22 txn cnf inactive
Cc1cccc(CCn2c(=O)c3ccccc3n(CC(=O)Nc3ccccc3F)c2=O)c1	PMP22 txn 16µM | NLuc sat counter inactive | NLuc Km counter inactive | FLuc ctr PMP22 inactive | S16 viab conf inactive | PMP22 txn cnf inactive
O=C(NCCSc1c(-c2ccccc2)[nH]c2ccccc12)c1ccc(S(=O)(=O)N2CCOCC2)cc1	PMP22 txn 9.46µM | NLuc sat counter inactive | NLuc Km counter inactive | FLuc ctr PMP22 inactive | S16 viab conf inactive | PMP22 txn cnf inactive
CC(C)c1cnn2c(NCc3ccccc3)cc(NCCCCCCN)nc12	none (no result: S16 viability, p53null 39C tox, PMP22 txn, pS6 MEF inh, p53null 32C tox)
Cc1oc(-c2ccc(Cl)cc2)nc1CN1CCCC(C(=O)NCc2ccccc2)C1 (centres undefined)	PMP22 txn 18µM | NLuc sat counter inconclusive | NLuc Km counter inconclusive | FLuc ctr PMP22 inactive | S16 viab conf inactive | PMP22 txn cnf inconclusive
CCN(C(=O)CN(C)S(=O)(=O)c1ccc2c(c1)n(C)c(=O)c(=O)n2C)c1cccc(C)c1	PMP22 txn 6.5µM | NLuc sat counter inactive | NLuc Km counter inactive | FLuc ctr PMP22 inactive | S16 viab conf inactive | PMP22 txn cnf inactive
COC(c1ccccc1)(c1ccccc1)[C@H](Oc1nc(C)cc(C)n1)C(=O)O	none (no result: S16 viability, p53null 39C tox, PMP22 txn, pS6 MEF inh, p53null 32C tox)
Cc1cccc(N2CCN(C(=O)C3CCCN(S(=O)(=O)c4ccc5c(c4)oc(=O)n5C)C3)CC2)c1C (centres undefined)	PMP22 txn 11µM | NLuc sat counter inactive | NLuc Km counter inactive | FLuc ctr PMP22 inactive | S16 viab conf inactive | PMP22 txn cnf inconclusive | PMP22 HiBiT cnf inconclusive
CCCN1CCN(CCCNC(=O)c2cc3c(Cl)nc4ccccc4c3s2)CC1	PMP22 txn 13µM | NLuc sat counter inactive | NLuc Km counter inactive | FLuc ctr PMP22 inactive | S16 viab conf inconclusive | PMP22 txn cnf inactive
CNC1[C@H](O)C(O[C@@H]2C(O)C(O[C@H]3O[C@H]([C@@H](C)NC)CC[C@H]3N)[C@@H](N)C[C@H]2N)OC[C@]1(C)O (some centres undefined)	none (no result: S16 viability, p53null 39C tox, PMP22 txn, pS6 MEF inh, p53null 32C tox)
CCN(CC)S(=O)(=O)c1ccc(C(=O)NCCSc2c(-c3ccc(OC)cc3)[nH]c3ccccc23)cc1	PMP22 txn 2.99µM | NLuc sat counter inactive | NLuc Km counter inactive | FLuc ctr PMP22 inactive | S16 viab conf inactive | PMP22 txn cnf inactive
